Tests used:
[1] = molecular target: High affinity nerve growth factor receptor (Homo sapiens) (UniProt P04629); conditions: at 1 µM;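 note: each value is the mean percent inhibition of TRKA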
[2] = molecular target: BDNF/NT-3 growth factors receptor (Homo sapiens) (UniProt Q16620); conditions: at 0.1 µM
[3] = molecular target: BDNF/NT-3 growth factors receptor (Homo sapiens) (UniProt Q16620); conditions: at 1 µM
[4] = molecular target: NT-3 growth factor receptor (Homo sapiens) (UniProt Q16288); conditions: at 0.1 µM
NT-3 growth factor receptor (Homo sapiens), sequence (Q16288 32-839 limits assumed): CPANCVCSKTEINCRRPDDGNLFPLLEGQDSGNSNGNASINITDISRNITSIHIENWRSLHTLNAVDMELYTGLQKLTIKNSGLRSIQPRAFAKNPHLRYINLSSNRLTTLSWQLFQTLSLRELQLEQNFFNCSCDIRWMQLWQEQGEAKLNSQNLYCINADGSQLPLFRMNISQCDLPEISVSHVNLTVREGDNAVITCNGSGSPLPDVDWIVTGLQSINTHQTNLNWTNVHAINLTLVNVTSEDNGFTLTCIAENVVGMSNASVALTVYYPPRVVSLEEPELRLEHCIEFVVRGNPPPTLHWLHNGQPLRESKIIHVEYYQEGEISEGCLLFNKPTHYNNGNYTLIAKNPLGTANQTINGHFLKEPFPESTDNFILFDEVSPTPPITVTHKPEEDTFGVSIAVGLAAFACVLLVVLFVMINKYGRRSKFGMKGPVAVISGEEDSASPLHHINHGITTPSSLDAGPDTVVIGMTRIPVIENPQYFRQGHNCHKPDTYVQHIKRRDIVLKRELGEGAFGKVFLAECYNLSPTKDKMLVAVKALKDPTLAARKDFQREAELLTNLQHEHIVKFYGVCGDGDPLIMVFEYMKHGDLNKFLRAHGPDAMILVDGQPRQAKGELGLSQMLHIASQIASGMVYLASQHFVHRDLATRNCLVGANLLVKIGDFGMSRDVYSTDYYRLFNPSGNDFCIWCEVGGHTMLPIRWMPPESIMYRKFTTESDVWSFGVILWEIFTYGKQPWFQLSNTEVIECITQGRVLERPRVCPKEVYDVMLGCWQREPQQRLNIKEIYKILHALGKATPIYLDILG

[5] = molecular target: NT-3 growth factor receptor (Homo sapiens) (UniProt Q16288); conditions: at 1 µM
[6] = molecular target: T1, Tyrosine-protein kinase TXK (Homo sapiens) (UniProt P42681); conditions: at 0.1 µM
T1 sequence (whole entry): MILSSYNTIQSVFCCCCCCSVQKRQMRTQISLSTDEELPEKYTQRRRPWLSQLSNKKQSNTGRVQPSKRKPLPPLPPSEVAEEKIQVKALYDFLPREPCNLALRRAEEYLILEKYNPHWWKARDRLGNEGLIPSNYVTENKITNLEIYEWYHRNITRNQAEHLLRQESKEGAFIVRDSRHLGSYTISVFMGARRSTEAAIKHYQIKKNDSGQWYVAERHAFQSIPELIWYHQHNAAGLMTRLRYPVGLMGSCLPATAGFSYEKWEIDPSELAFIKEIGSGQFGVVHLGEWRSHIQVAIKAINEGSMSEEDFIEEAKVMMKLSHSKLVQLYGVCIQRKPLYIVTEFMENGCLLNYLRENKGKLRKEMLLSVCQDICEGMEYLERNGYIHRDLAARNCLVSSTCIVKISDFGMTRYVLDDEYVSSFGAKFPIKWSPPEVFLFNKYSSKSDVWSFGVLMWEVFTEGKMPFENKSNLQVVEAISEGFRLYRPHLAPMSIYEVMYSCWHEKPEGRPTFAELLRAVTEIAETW

[7] = molecular target: T1, Tyrosine-protein kinase TXK (Homo sapiens); conditions: at 1 µM
[8] = molecular target: Non-receptor tyrosine-protein kinase TYK2 (Homo sapiens) (UniProt P29597); conditions: at 0.1 µM;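 note: each value is a mean of the inhibition readings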
Non-receptor tyrosine-protein kinase TYK2 (Homo sapiens), sequence (P29597 whole entry): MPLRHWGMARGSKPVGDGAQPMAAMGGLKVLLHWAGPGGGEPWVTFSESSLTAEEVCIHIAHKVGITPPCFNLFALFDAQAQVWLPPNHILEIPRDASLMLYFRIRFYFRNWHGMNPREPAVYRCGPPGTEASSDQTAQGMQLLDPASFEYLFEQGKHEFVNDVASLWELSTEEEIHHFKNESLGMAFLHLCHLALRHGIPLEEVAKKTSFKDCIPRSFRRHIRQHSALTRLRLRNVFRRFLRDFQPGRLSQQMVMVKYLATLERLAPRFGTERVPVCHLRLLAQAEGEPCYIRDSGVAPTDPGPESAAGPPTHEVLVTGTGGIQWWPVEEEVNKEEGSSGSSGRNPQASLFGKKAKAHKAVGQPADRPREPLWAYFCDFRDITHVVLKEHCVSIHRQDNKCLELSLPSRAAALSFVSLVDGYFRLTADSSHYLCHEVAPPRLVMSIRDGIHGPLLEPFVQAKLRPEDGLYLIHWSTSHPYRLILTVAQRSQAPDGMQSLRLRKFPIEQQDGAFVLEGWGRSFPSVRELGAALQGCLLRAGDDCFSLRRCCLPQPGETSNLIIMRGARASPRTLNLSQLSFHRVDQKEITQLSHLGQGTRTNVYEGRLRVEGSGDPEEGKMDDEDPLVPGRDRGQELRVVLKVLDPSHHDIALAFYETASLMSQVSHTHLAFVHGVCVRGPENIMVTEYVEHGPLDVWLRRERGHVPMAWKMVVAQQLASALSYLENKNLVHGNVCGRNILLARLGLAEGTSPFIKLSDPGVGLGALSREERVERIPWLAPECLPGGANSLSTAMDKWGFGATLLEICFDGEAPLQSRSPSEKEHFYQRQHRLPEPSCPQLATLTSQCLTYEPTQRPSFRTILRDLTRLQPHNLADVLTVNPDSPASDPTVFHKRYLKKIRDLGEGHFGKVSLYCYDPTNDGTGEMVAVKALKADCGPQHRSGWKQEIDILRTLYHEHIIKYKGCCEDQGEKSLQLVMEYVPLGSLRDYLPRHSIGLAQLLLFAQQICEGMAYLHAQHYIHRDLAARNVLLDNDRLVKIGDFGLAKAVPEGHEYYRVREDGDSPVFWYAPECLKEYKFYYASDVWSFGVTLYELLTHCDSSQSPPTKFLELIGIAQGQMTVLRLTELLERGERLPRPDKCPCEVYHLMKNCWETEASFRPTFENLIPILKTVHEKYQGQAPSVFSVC

[9] = molecular target: T2, Dual specificity protein kinase TTK (Homo sapiens) (UniProt P33981); conditions: at 1 µM;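 note: reported figures are mean TTK inhibition at 1 µM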
T2 sequence (whole entry): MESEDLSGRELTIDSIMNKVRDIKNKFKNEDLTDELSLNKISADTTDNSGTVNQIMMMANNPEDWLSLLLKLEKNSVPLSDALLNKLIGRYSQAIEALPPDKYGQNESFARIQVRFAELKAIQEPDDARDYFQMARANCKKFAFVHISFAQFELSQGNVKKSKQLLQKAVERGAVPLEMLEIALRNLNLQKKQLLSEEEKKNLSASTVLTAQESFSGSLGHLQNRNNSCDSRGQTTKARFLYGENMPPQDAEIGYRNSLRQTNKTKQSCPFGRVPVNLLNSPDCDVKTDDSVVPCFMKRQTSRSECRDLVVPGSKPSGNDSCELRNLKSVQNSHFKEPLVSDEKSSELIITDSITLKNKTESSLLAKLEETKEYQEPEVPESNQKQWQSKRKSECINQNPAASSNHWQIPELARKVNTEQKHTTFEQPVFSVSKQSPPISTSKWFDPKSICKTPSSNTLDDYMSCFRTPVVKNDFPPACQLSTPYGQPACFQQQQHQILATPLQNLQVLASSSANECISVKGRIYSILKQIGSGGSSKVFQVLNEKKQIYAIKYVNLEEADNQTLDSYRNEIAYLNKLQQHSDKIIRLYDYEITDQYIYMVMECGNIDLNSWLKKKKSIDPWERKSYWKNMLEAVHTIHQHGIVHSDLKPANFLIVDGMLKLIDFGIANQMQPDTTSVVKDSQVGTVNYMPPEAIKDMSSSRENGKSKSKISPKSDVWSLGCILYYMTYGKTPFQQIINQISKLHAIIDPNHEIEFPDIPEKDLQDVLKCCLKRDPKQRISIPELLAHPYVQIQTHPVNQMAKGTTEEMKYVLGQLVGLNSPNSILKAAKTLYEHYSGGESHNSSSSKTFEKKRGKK

[10] = molecular target: T3, Aurora kinase A (Homo sapiens) (UniProt O14965); conditions: at 0.1 µM;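 note: each reported value is a mean percent inhibition of Aurora-A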
T3 sequence (whole entry): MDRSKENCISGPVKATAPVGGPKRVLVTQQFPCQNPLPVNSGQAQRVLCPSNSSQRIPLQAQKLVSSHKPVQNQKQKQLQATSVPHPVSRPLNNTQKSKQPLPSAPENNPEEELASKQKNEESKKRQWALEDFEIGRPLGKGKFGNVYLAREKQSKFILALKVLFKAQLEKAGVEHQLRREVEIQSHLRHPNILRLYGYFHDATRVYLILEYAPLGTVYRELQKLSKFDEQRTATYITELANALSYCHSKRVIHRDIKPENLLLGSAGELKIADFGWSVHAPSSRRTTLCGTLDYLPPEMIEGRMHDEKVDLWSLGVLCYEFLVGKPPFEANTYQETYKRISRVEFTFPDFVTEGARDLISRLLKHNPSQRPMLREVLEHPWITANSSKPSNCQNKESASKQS

BDNF/NT-3 growth factors receptor (Homo sapiens), sequence (Q16620 32-822 limits assumed): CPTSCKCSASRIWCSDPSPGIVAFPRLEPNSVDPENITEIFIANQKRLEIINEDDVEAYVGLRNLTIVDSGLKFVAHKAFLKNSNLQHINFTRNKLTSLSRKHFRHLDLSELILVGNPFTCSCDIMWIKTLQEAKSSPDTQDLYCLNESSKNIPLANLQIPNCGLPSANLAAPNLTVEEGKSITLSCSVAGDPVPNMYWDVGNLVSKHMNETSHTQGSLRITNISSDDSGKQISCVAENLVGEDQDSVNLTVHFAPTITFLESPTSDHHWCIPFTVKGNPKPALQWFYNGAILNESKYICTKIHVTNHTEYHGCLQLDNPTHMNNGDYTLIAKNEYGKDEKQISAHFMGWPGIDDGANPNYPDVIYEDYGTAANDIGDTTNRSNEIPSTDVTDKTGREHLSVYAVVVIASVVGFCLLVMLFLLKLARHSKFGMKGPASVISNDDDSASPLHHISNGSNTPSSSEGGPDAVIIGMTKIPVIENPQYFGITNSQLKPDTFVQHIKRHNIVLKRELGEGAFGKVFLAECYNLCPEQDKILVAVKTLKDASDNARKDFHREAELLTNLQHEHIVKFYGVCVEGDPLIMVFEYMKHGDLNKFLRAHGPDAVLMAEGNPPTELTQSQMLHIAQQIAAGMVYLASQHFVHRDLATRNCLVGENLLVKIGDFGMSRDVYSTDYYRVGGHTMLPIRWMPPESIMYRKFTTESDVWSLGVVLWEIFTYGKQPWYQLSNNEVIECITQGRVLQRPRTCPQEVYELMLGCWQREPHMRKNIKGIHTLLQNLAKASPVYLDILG
High affinity nerve growth factor receptor (Homo sapiens), sequence (P04629 33-796 limits assumed): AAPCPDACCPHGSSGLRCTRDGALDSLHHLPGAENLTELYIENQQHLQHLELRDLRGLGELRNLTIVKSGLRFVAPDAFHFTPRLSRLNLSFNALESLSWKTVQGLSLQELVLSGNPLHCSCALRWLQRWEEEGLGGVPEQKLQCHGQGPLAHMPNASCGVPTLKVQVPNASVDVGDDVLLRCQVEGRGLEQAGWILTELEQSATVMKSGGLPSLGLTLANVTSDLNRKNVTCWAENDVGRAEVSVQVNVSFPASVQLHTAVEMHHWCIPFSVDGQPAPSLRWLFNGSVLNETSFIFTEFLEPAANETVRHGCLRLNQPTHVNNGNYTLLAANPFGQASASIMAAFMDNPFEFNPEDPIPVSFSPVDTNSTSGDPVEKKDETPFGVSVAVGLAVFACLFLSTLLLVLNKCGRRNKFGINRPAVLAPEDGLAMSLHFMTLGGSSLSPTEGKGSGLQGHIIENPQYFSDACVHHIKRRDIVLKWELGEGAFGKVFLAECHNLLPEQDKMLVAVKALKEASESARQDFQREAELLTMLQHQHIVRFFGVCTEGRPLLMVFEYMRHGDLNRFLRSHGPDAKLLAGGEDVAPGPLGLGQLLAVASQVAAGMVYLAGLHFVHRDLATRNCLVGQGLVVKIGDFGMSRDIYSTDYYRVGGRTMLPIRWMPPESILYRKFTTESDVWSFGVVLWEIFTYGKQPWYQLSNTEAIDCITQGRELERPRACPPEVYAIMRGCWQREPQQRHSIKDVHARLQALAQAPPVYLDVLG

| Compound | inhibition [1] | inhibition [2] | inhibition [3] | inhibition [4] | inhibition [5] | inhibition [6] | inhibition [7] | inhibition [8] | inhibition [9] | inhibition [10] |
| --- | --- | --- | --- | --- | --- | --- | --- | --- | --- | --- |
| COc1cc2c(cc1Nc1nc(Nc3ccsc3C(N)=O)c3cc[nH]c3n1)N(C(=O)CN(C)C)CCC2(C)C | 13.6% | 3.72% | 11.4% | 4.08% | 11.6% | 2.02% | 4.22% | -4.11% | 49.6% | 3.59% |
| [O-][S+]1CCN(Cc2ccc(-c3ccc4ncnc(Nc5ccc(OCc6cccc(F)c6)c(Cl)c5)c4c3)o2)CC1 | 3.26% | 3.51% | 2.84% | 2.99% | 3.32% | -0.35% | 5.13% | -1.86% | 13.9% | 4.7% |
| NS(=O)(=O)c1ccc(N/N=C2\C(=O)Nc3ccc4ncccc4c32)cc1 | 50.4% | 21.5% | 72% | 26.7% | 78.5% | 5.15% | 26.9% | 7.29% | 67.6% | 27.3% |
| CCN(CC)S(=O)(=O)c1ccc(OC)c(Nc2ncc(-c3ccccc3)o2)c1 | 41.5% | 5.72% | 41.5% | 4.27% | 35.2% | 3.92% | 24.9% | -1.59% | 8.57% | 1.61% |
| CCOc1ccc2c(-c3ccnc(Nc4cccc(C(F)(F)F)c4)n3)cnn2n1 | 0.26% | 0.03% | 2.11% | 0.07% | 3.18% | -0.13% | 3.47% | -0.74% | 4.11% | 1.41% |
| CCn1c(-c2nonc2N)nc2c(C#CC(C)(C)O)ncc(OC3CCNCC3)c21 | 3.24% | 1.42% | 1.02% | 2.31% | -0.14% | 6.03% | 3.86% | 0.42% | 7.59% | 4.24% |
| NC(=O)c1sc(-n2cnc3ccc(C(F)(F)F)cc32)cc1OCc1ccccc1Br | 1.97% | 4.43% | 2.79% | 4.04% | 4.67% | 1.39% | -0.88% | -4.87% | 9.08% | 2.74% |
| Fc1cccc(COc2ccc(Nc3ncnc4sc(-c5ccco5)cc34)cc2Cl)c1 | 0.66% | 3.36% | 3.82% | 3.74% | 3.88% | -1.45% | 3.65% | -2.62% | 6.39% | 2.5% |
| Fc1ccc(-c2nn3ncccc3c2-c2ccnc(Nc3ccc4c(c3)OCCO4)n2)cc1 | 16.7% | 4.94% | 12.8% | 3.72% | 8.83% | 10.8% | 38% | -8.76% | 19.2% | 2.98% |
| CS(=O)(=O)CCNCc1coc(-c2ccc3ncnc(Nc4ccc(OCc5ccccc5)cc4)c3c2)c1 | 4.8% | 2% | 4.13% | 2.96% | 4.88% | 4.16% | 3.86% | 1.95% | 2.54% | 2.4% |
| COC(=O)c1sc(-n2cnc3cc(OC)c(OC)cc32)cc1OCc1ccccc1C(F)(F)F | 3.03% | 5.22% | 14.9% | 3.71% | 16.9% | 2.16% | 7.15% | -1.4% | 17.2% | 4.18% |
| CN1CCC(n2cnc(-c3ccc(F)cc3)c2-c2ccnc(N)n2)CC1 | 3.59% | 0.4% | 6.74% | 3.47% | 8.74% | 2.63% | 6.31% | -2.21% | -7.5% | 4.64% |
| CCn1c(-c2nonc2N)nc2c(C#CC(C)(C)O)nc(OC[C@H](N)c3ccccc3)cc21 | 3.54% | 1.58% | 2.5% | 1.64% | 6.42% | 7.32% | 3.73% | -2.11% | 11.2% | 2.4% |
| COc1cc(/C=N/Nc2ncnc3[nH]ncc23)ccc1O | 3.15% | 3.49% | 10.7% | 2.95% | 11.2% | 5.2% | 24.9% | -2.44% | 13.4% | 6.3% |
| CNC(=O)c1cncc(/C=C/c2ccccc2Cl)c1 | -0.75% | -1.43% | 2.71% | -1.83% | 3.94% | 4.15% | 16% | 2.63% | 5.89% | 1.14% |
| CNC(=O)c1cc(-c2ccc(F)cc2)cc(-c2ccc(S(=O)(=O)N3CCCC3)cc2)c1N | 2.94% | 2.22% | 2.48% | 2.53% | 2.33% | 2.21% | 2.22% | -3.89% | 3.8% | 0.79% |

Source: ChEMBL document CHEMBL1961873, “Compounds: GSK PKIS; Assays: Nanosyn kinase panel” (2012)
